# The full list was thinned out, with the strongest signals kept by preference.
# How the values were obtained:
# Assay in all cases: glycan array binding signal (z-score within array); higher = stronger binding
# Conditions in all cases: glycan notation: IUPAC condensed, linker removed
# [1] = tested on: Gal(b1-4)GlcNAc(a1-6)Gal(b1-4)GlcNAc
# Procedure, shortened: (§1)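 The Consortium for Functional Glycomics database supplied 3228 glycan arrays, of which those lacking an available protein sequence were dropped. The binding signal, a within-array Z-score, was averaged across arrays of the same protein sequence and across linkers. Negative scores can be read as non-binding.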
# [2] = tested on: Gal(b1-4)GlcNAc(b1-2)Man(a1-3)[Man(a1-6)]Man(b1-4)GlcNAc(b1-4)GlcNAc
# Procedure, shortened: as §1
# [3] = tested on: Gal(b1-4)GlcNAc(b1-2)Man(a1-6)[GlcNAc(b1-2)Man(a1-3)]Man(b1-4)GlcNAc(b1-4)GlcNAc
# Procedure, shortened: as §1
# [4] = tested on: Gal(b1-4)GlcNAc(b1-2)Man(a1-3)[Gal(b1-4)GlcNAc(b1-2)Man(a1-6)]Man(b1-4)GlcNAc(b1-4)GlcNAc
# Procedure, shortened: as §1
# [5] = tested on: Gal(b1-4)GlcNAc(b1-2)Man(a1-6)[Man(a1-3)]Man(b1-4)GlcNAc(b1-4)GlcNAc
# Procedure, shortened: as §1
# [6] = tested on: Gal(b1-4)GlcNAc(b1-2)Man(a1-3)Man(b1-4)GlcNAc(b1-4)GlcNAc
# Procedure, shortened: as §1
# [7] = tested on: Gal(b1-4)GlcNAc(b1-2)Man(a1-3)[Gal(b1-4)GlcNAc(b1-2)Man(a1-6)]Man(b1-4)GlcNAc(b1-4)[Fuc(a1-6)]GlcNAc
# Procedure, shortened: as §1
# [8] = tested on: Gal(b1-4)GlcNAc(b1-2)Man(a1-3)[GlcNAc(b1-2)Man(a1-6)]Man(b1-4)GlcNAc(b1-4)GlcNAc
# Procedure, shortened: as §1
# [9] = tested on: Gal(b1-4)GlcNAc(b1-2)Man
# Procedure, shortened: as §1
# [10] = tested on: Gal(b1-4)GlcNAc(b1-2)Man(a1-6)Man(b1-4)GlcNAc(b1-4)GlcNAc
# Procedure, shortened: as §1
substance,measurement,setting,value
"SpGH101 (Streptococcus pneumoniae), Q8DR60",glycan array binding signal (z-score),[1],-0.178
same,glycan array binding signal (z-score),[2],-0.069
AgI/II Vhelical-GFP (Streptococcus mutans),glycan array binding signal (z-score),[3],-0.18
"SiiE (Salmonella typhimurium), A0A0H3NVH0",glycan array binding signal (z-score),[4],2.4
same,glycan array binding signal (z-score),[5],0.213
"BambL (Burhholderia ambifaria), Q0B4G1",glycan array binding signal (z-score),[6],-0.313
same,glycan array binding signal (z-score),[7],0.351
same,glycan array binding signal (z-score),[8],-0.301
Epa22,glycan array binding signal (z-score),[7],1.95
LcI (Legionella pneumophila),glycan array binding signal (z-score),[9],0.449
"Wza (Escherichia coli), P0A930",glycan array binding signal (z-score),[10],1.02

# Reference: the supplement of paper PMC8728848
